Screening data as filed in PubChem BioAssay.
GSH fluor: compound fluorescence on glutathione beads, profiling panel, artefact control, biophysical, 488/530 nm, flow cytometry | 190,000 tested, 0.25% active | AID 1776, 2009 | fluorescence (KMESF) at 10 µM | GSH beads flow cytometry, compound fluorescence 488/530 nm; stronger effect = higher value; in the data active = fluorescence above about 89;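 also: glutathione beads carrying GST-tagged Bcl family fusion proteins plus one bare bead set; values are compound well signal with DMSO vehicle wells as background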
RGS4-Gao reg: modulators of RGS4 binding to Galphao, primary screen, biochemical, multiplexed bead flow cytometry. 220,000 tested, 0.33% active. AID 1415, 2008. binding response (% of control), % at 10 µM. Guanine nucleotide-binding protein G(o) subunit alpha (Homo sapiens), P09471. actives lie on both sides; in the data active = binding response below about 49% or above about 150%; inactive = in between;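 also: fluorescent Galphao activated with aluminum fluoride binding bead-coupled RGS4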
Target sequence (P09471 whole entry, looked up): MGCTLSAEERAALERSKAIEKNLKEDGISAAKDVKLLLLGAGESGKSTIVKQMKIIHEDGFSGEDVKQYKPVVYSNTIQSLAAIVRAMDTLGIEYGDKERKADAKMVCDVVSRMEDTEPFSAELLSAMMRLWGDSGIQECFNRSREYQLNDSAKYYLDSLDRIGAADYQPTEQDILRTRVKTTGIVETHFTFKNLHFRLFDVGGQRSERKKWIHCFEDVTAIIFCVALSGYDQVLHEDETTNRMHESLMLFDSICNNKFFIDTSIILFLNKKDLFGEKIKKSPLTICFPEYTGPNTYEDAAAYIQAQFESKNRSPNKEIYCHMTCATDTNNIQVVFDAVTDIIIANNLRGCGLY
Avidin bead fluor: green autofluorescence of compounds with avidin beads – biophysical, 488/530 nm, flow cytometry, artefact control, profiling panel; compound fluorescence 488/530 nm; stronger effect = higher value; fluorescence (KMESF) at 10 µM; AID 1775, 2009; 220,000 tested, 0.38% active; in the data active = fluorescence above about 47
RGS16-Gao: modulators of RGS16 binding to Galphao, primary screen, biochemical, human proteins, multiplexed bead flow cytometry; Regulator of G-protein signaling 16 (Homo sapiens) + Guanine nucleotide-binding protein …; 220,000 tested, 0.38% active; binding response (% of control), % at 10 µM; bead-based flow cytometry RGS16-Galphao binding, fluorescence; actives lie on both sides;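 also: Galphao activated by GDP with aluminum fluoride before binding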
RGS7-Gao reg: RGS7-Galphao binding modulators, primary screen, biochemical, multiplexed bead flow cytometry. Guanine nucleotide-binding protein G(o) subunit alpha (Homo sapiens), P09471. actives lie on both sides. binding response (% of control), % at 10 µM. 220,000 tested, 0.35% active; in the data active = binding response below about 49% or above about 150%; inconclusive = no clear call, values can overlap the other calls; inactive = in between;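 also: fluorescent Galphao held in activated GDP-AlF4 state binding bead-coupled RGS7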
RGS8-Gao: RGS8-Galphao binding modulators, primary screen, biochemical, multiplexed bead flow cytometry; response (percent of control binding), % at 10 µM; actives lie on both sides; 220,000 tested, 0.34% active; Guanine nucleotide-binding protein G(o) subunit alpha (Homo sapiens), P09471; in the data active = response below about 60% or above about 140%; inactive = in between;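 also: Galphao activated as the GDP aluminium fluoride complex binding bead-coupled RGS8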
RGS-Gao: modulators of RGS–Galpha-o binding, primary screen, biochemical, multiplexed beads, flow cytometry, RGS4/7/8/16/19. shares compounds with RGS16-Gao. multiplexed bead flow cytometry. RGS4–Galpha-o binding response, % at 10 µM. 1,600 tested, 99% active. AID 1504, 2009;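 also: fluorescently labeled Galpha-o bound to GDP with aluminium fluoride binding biotinylated RGS beads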
Biotin-avidin: disruption of biotin probe capture by avidin, counter-screen for RGS protein interaction modulators, biochemical, flow cytometry, bead-based | streptavidin beads, fluorescein-biotin binding | 1,700 tested, under 10 active | shares compounds with RGS16-Gao | AID 1783, 2009 | inhibition, % at 10 µM;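 active = inhibition above 50%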;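 also: median green fluorescence of gated singlet beads compared with DMSO control wells; 0% = DMSO wells and 100% = complete loss of bead fluorescence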
RGS8-Gao confirm: RGS8-Galphao binding modulators, confirmation, biochemical, multiplexed bead flow cytometry, single concentration. shares compounds with RGS16-Gao. bead-based flow cytometry RGS8-Galphao binding, fluorescence; actives lie on both sides. binding response (% of control), % at 10 µM. 1,700 tested, 3% active; in the data active = binding response below about 72% or above about 130%; inactive = in between;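 also: Galphao activated as GDP AlF4 complex before binding bead RGS8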
RGS7-Gao single: RGS7-Galphao binding modulators, confirmation, biochemical, multiplexed bead flow cytometry, single concentration | shares compounds with RGS16-Gao | bead-based flow cytometry RGS7-Galphao binding; actives lie on both sides | response (percent of control binding), % at 10 µM | 1,700 tested, 7.8% active; in the data active = response below about 75% or above about 130%; inactive = in between;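 also: fluorescent Galphao activated with GDP and aluminum fluoride binding bead-coupled RGS7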
RGS16-Gao single: modulators of RGS16-Galphao protein binding, confirmation, biochemical, single concentration, multiplexed bead flow cytometry | 1,700 tested, 4% active | response (% of control binding), % at 10 µM | AID 1838, 2009 | bead-based flow cytometry; actives lie on both sides | shares compounds with RGS16-Gao; in the data active = response below about 74% or above about 130%; inactive = in between;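 also: Galphao activated as the GDP aluminium fluoride complex binding bead-coupled RGS16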
RGS4-Gao confirm: modulators of RGS4-Galphao protein binding, confirmation, biochemical, single concentration, multiplexed bead flow cytometry; shares compounds with RGS16-Gao; actives lie on both sides; binding response (% of control), % at 10 µM; 1,700 tested, 4% active; AID 1840, 2009; in the data active = binding response below about 74% or above about 130%; inactive = in between
RGS19-Gao conf: regulators of RGS19-Galphao binding, confirmation, biochemical, single point, multiplexed bead flow cytometry. shares compounds with RGS16-Gao. bead-based flow cytometry RGS19-Galphao binding; actives lie on both sides. response (percent of control binding), % at 10 µM. 1,700 tested, 5% active; in the data active = response below about 50% or above about 160%; inactive = in between;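 also: 100% = no compound control and 0% = blank background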
Numbers without * were called inactive; u = inconclusive; x = no result given; [ ] = dose if it differs, or a comment. In the library only some 1.2% were active in any assay of this set; here they are far more common. Unless noted, no rule for the calls is given here.

SMILES	GSH fluor	RGS4-Gao reg	Avidin bead fluor	RGS16-Gao	RGS7-Gao reg	RGS8-Gao	Biotin-avidin	RGS8-Gao confirm	RGS7-Gao single	RGS16-Gao single	RGS4-Gao confirm	RGS19-Gao conf	others
COC(=O)c1ccc(Oc2ccc3nncn3n2)cc1	12	97	17	88	95	95	x	x	x	x	x	x
CCNc1ccc(S(=O)(=O)N(C)C)cc1NCC(=O)Nc1ccc(F)c(Cl)c1	7	106	8	25*	101	83	0	107	105	112	105	112	RGS-Gao=106*
c1ccc(C2CCC(N3CCNCC3)CC2)cc1 (stereo unspecified)	10	120	6	250*[activator]	122	141*[activator]	-1	103	94	97	93	102	RGS-Gao=120*
O=c1[nH]c2ccccc2nc1/C=C/c1ccc(Cl)cc1	10	x	x	x	x	x	0	101	99	101	102	102
COc1ccc(NC(=O)NCCCN2CCN(c3ccccc3F)CC2)cc1	x	12*	0	8.9*	u	22*	2	112	114	111	113	104
Cc1cc(-c2ccccc2C(=O)NC2CCCCC2)on1	x	89	5	89	u	93	x	x	x	x	x	x
COc1ccc(NC(=O)COC(C)=O)cc1Cl	10	104	3	100	103	102	x	x	x	x	x	x
CCN(CCNC(=O)CN(C)S(=O)(=O)c1cccc2nsnc12)c1ccccc1	11	109	23	109	109	108	x	x	x	x	x	x
Cc1ccc2cc(CCl)c(Cl)nc2c1	x	97	8	102	u	101	x	x	x	x	x	x
CCOC(=O)C(NC(C)=O)(Nc1ccc(F)cc1)C(F)(F)F (stereo unspecified)	37	138	260*	119	205*[activator]	99	2	103	108	104	106	106	RGS-Gao=138*
O=C(CN(Cc1ccccc1)S(=O)(=O)c1ccc2c(c1)OCCO2)Nc1ccc2c(c1)OCCO2	74	184*[activator]	95*	478	261*[activator]	136	-2	101	100	98	101	93
CCOc1ccc(/C=N/NC(=O)CNC(=O)c2ccc(S(=O)(=O)N3CCOCC3)cc2)cc1	21	102	10	100	99	101	x	x	x	x	x	x
